Reference: the supplement of paper PMC12819154, “High-throughput peptide-centric local stability assay extends protein–ligand identification to membrane proteins, tissues and bacteria” (Nature Structural & Molecular Biology, 2025)

Compound: Cc1nc(Nc2ncc(C(=O)Nc3c(C)cccc3Cl)s2)cc(N2CCN(CCO)CC2)n1 [dasatinib]
Test: log2 fold change of tryptic peptide abundance, ligand vs vehicle (limited proteolysis) (log2 ratio); higher = more trypsin-susceptible (destabilized)
Conditions: ligand concentration: 5 uM; sample: K562 cleared lysate

Sequence of UniProt Q9UL54 (Q9UL54 whole entry): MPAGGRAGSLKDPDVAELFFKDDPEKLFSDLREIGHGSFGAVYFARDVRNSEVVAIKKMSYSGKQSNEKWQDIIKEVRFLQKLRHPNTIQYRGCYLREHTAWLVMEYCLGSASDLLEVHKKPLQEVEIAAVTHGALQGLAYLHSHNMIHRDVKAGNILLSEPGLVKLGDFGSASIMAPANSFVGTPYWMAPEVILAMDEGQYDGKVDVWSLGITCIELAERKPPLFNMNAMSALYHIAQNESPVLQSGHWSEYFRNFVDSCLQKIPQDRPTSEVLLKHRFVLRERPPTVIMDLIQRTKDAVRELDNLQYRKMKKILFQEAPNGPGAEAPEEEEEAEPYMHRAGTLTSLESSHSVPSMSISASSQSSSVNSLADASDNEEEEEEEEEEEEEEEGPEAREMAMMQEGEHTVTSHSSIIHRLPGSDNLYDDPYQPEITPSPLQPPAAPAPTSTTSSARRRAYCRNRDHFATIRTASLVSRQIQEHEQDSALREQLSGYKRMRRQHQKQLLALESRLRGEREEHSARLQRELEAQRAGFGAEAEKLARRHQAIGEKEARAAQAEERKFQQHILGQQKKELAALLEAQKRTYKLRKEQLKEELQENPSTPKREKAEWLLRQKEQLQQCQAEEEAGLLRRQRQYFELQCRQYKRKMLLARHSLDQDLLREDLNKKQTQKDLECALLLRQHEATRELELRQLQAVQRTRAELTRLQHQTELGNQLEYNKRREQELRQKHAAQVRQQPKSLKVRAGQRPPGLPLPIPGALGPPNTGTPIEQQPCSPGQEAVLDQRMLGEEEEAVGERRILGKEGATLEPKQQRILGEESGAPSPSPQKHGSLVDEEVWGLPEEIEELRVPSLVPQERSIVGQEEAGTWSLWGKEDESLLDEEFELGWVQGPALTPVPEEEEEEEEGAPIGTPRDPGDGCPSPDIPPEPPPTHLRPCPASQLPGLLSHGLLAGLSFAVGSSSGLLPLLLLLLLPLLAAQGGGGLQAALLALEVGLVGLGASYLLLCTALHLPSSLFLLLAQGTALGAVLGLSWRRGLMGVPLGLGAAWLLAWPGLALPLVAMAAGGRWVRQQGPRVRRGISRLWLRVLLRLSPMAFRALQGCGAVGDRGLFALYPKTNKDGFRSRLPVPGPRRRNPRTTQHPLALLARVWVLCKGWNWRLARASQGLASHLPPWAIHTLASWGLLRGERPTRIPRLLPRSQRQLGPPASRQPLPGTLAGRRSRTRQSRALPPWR
Sequence of UniProt Q06203 (Q06203 whole entry): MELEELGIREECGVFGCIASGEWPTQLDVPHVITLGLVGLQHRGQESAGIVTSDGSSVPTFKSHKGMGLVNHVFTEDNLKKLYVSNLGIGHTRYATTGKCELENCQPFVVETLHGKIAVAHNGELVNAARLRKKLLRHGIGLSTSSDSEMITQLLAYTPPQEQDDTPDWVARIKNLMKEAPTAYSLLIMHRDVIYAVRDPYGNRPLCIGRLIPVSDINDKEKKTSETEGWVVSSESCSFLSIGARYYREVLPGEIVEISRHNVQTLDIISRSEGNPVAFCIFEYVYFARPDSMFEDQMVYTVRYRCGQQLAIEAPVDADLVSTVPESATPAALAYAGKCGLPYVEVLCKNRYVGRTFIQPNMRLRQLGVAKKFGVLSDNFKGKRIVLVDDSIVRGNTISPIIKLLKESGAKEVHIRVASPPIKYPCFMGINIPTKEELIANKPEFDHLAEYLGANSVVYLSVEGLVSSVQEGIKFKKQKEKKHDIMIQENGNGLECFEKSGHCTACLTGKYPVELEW
Sequence of UniProt P42684 (P42684 whole entry): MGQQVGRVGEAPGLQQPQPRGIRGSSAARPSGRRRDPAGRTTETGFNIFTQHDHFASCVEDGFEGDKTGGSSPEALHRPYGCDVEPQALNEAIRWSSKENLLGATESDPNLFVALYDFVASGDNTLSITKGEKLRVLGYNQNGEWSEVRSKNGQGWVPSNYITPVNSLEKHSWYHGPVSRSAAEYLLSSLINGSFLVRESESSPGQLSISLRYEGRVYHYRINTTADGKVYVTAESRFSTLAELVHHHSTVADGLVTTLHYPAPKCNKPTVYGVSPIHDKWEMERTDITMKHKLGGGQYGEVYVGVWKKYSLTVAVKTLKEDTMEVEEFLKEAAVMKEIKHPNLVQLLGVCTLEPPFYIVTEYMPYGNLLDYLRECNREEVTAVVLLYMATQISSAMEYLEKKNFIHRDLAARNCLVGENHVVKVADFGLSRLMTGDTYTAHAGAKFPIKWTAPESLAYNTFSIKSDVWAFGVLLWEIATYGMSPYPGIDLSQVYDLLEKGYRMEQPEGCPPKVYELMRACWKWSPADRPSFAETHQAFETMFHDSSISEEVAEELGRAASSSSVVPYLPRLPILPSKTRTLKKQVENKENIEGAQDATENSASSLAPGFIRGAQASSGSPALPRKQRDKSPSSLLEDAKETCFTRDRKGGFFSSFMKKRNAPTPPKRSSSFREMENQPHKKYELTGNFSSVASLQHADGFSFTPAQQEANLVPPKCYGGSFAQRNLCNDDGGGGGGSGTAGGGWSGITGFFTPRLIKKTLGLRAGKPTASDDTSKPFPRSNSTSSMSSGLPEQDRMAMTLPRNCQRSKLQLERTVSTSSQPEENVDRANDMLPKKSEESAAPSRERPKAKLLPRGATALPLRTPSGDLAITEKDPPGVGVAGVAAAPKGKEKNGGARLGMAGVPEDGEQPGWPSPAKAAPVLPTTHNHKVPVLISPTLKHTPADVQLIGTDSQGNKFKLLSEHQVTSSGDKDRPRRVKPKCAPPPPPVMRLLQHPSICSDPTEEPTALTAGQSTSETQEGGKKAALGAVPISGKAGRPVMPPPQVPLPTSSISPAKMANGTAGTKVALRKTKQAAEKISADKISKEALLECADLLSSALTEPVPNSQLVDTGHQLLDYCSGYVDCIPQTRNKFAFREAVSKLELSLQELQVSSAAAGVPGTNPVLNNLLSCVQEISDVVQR
Sequence of UniProt P23458 (P23458 whole entry): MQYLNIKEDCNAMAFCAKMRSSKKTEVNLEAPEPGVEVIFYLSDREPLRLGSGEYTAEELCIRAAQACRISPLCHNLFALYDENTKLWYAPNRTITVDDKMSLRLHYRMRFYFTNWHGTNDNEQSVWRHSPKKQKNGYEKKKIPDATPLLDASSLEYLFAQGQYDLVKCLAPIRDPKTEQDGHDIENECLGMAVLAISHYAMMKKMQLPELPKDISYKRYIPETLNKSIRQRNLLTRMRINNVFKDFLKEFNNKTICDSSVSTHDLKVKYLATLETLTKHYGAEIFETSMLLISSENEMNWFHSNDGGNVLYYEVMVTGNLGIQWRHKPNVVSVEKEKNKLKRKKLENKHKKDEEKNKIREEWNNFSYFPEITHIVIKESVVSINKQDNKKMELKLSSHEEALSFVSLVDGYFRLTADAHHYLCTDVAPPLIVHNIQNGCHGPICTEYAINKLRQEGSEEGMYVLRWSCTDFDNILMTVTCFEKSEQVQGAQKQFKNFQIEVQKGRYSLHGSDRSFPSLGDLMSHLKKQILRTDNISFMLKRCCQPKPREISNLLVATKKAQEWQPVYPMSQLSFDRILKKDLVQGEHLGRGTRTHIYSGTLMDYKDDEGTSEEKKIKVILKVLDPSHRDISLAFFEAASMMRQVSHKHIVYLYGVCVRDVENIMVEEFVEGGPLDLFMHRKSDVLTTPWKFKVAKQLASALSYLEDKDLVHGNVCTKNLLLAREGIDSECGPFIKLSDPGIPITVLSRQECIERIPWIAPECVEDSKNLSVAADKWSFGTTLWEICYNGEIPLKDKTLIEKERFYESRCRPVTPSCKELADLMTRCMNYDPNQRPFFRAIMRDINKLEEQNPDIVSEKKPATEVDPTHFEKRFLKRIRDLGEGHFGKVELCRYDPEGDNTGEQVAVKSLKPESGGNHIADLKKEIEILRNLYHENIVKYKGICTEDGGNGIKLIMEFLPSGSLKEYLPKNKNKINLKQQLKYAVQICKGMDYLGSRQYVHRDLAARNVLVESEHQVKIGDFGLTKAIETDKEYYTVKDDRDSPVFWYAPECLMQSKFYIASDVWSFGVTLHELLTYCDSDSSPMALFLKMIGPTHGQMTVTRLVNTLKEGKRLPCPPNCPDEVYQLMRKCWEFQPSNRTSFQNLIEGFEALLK
Sequence of UniProt Q16539 (Q16539 whole entry): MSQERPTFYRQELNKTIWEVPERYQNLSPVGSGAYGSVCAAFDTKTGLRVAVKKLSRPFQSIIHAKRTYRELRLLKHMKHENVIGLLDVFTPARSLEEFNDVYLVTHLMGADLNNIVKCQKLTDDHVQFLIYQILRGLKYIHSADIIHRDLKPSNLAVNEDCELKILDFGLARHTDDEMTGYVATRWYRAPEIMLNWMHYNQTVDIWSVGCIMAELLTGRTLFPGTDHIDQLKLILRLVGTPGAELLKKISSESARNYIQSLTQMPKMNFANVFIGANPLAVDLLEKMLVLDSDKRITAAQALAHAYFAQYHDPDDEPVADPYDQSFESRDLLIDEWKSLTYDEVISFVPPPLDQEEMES
Sequence of UniProt P36507 (P36507 whole entry): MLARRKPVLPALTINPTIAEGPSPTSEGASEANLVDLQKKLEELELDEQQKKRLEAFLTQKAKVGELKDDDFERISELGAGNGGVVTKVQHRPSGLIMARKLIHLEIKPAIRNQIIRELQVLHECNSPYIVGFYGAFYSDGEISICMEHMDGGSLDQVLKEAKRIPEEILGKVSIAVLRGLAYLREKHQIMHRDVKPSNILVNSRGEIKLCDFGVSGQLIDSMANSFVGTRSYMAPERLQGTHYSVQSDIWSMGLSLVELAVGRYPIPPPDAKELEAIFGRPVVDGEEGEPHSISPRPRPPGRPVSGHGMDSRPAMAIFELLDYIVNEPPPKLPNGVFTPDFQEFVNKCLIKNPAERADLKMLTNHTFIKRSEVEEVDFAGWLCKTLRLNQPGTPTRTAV

| Target | log2 fold change |
| --- | --- |
| UniProt Q9P289 (peptide sequence: GSFGEVFK, peptide start residue: 33) | -0.606 |
| GAK (peptide sequence: AIIQEVCFMK, peptide start residue: 81) (UniProt O14976) | -2.44 |
| TNIK (peptide sequence: NHSQRPATEQLMK, peptide start residue: 273) (UniProt Q9UKE5) | -0.606 |
| PPAT (peptide sequence: TFIQPNMR, peptide start residue: 356) (UniProt Q06203) | -0.503 |
| UniProt Q8N4C8 (peptide sequence: NIATYYGAFIK, peptide start residue: 81) | -0.397 |
| TYK2 (peptide sequence: EITQLSHLGQGTR, peptide start residue: 588) (UniProt P29597) | -1.29 |
| ILK (peptide sequence: DFNEECPR, peptide start residue: 234) (UniProt Q13418) | 0.893 |
| Jak2 (peptide sequence: VLPQDKEYYK, peptide start residue: 1000) (UniProt O60674) | -0.993 |
| UniProt Q16512 (peptide sequence: VLLSEFRPSGELFAIK, peptide start residue: 629) | 1.18 |
| MAP4K3 (peptide sequence: RNPQEDFELIQR, peptide start residue: 10) (UniProt Q8IVH8) | -1.06 |
| SYK (peptide sequence: GSEVTAMLEKGER, peptide start residue: 578) (UniProt P43405) | -0.709 |
| MAPK14 (peptide sequence: DLLIDEWK, peptide start residue: 331) (UniProt Q16539) | -1.32 |
| ARAF (peptide sequence: RLLSDCLK, peptide start residue: 544) (UniProt P10398) | 0.619 |
| UniProt Q13163 (peptide sequence: DVKPSNMLVNTR, peptide start residue: 283) | 1.77 |
| ULK3 (peptide sequence: VIELPLRPLLSR, peptide start residue: 230) (UniProt Q6PHR2) | -0.336 |
| PYGL (peptide sequence: NLAENISR, peptide start residue: 271) (UniProt P06737) | -0.422 |
| ABL2 (peptide sequence: NCLVGENHVVK, peptide start residue: 414) (UniProt P42684) | -2.95 |
| UniProt Q9Y2K2 (peptide sequence: IGYYEIDR, peptide start residue: 63) | -1.83 |
| ABHD4 (peptide sequence: VAGPWGPGLVQR, peptide start residue: 209) (UniProt Q8TB40) | 0.933 |
| MAPK11 (peptide sequence: ILDFGLAR, peptide start residue: 167) (UniProt Q15759) | -0.259 |

| Target | log2 fold change |
| --- | --- |
| PYGB (peptide sequence: GLAGLGDVAEVR, peptide start residue: 18) (UniProt P11216) | -0.49 |
| CSK (peptide sequence: SGWALNMK, peptide start residue: 186) (UniProt P41240) | -0.697 |
| MAP4K5 (peptide sequence: LLTHTFVAQPGLSR, peptide start residue: 271) (UniProt Q9Y4K4) | -0.838 |
| AASDHPPT (peptide sequence: IGQFVFAR, peptide start residue: 48) (UniProt Q9NRN7) | -0.547 |
| UniProt Q9Y2U5 (peptide sequence: LLGQGAFGR, peptide start residue: 361) | -0.631 |
| TEC (peptide sequence: GCLLNFLR, peptide start residue: 448) (UniProt P42680) | -2.98 |
| UniProt Q13043 (peptide sequence: ATATQLLQHPFVR, peptide start residue: 270) | -0.627 |
| FECH (peptide sequence: LFLDRDLMTLPIQNK, peptide start residue: 92) (UniProt P22830) | -0.278 |
| UniProt Q16513 (peptide sequence: IFETVNSVR, peptide start residue: 708) | 0.751 |
| JAK1 (peptide sequence: NVLVESEHQVK, peptide start residue: 1008) (UniProt P23458) | -1.51 |
| TAOK2 (peptide sequence: ELDNLQYR, peptide start residue: 299) (UniProt Q9UL54) | 0.422 |
| UniProt P36507 (peptide sequence: KLEELELDEQQKK, peptide start residue: 40) | 0.445 |
| TNK1 (peptide sequence: VADFGLVRPLGGAR, peptide start residue: 261) (UniProt Q13470) | -0.538 |
| UniProt P46781 (peptide sequence: ELLTLDEKDPRR, peptide start residue: 59) | -0.304 |
| UniProt Q8NI60 (peptide sequence: VALLDFGATR, peptide start residue: 503) | -0.968 |
| UniProt Q13188 (peptide sequence: AGNILLNTEGHAK, peptide start residue: 152) | -0.627 |
| MAP3K4 (peptide sequence: LGDFGCSVK, peptide start residue: 1479) (UniProt Q9Y6R4) | -1.67 |
| RIPK2 (peptide sequence: KTEYPDVAWPLR, peptide start residue: 110) (UniProt O43353) | -1.34 |
| ADK (peptide sequence: TGCTFPEKPDFH, peptide start residue: 351) (UniProt P55263) | -0.858 |
| UniProt Q02750 (peptide sequence: SYMSPER, peptide start residue: 228) | 1.37 |
